In all, about 59,000 sequences were measured (the read-out: median about -0.00055, lowest 2% from about -2 on). Many of the other results were omitted from the sample, so the lowest values are more common in it than they were.

The assay can be described thus: Identification of proteins required for the processing of the EWS-FLI1 nascent transcript.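 Also: robust z of luciferase light less the median z of siRNAs with the same seed.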 The conditions noted are these: TC32 Ewing sarcoma NR0B1-luc vs CMV-luc (EWS-FLI1 target promoter against control promoter), 48 h; screened at 20 nM (by protocol). Summed up: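 Genome-wide siRNA screen (Ambion v4.1, three siRNAs per gene, 20 nM final, RNAiMax) in Ewing sarcoma TC32 cells carrying NR0B1-promoter or CMV-promoter luciferase; OneGlo luciferase read 48 h post-transfection. Data normalized, z-score-MAD transformed and seed-adjusted.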
In the case of UUCUUUGAUAGACUUCACC against FTMT, the seed-corrected z-score amounted to 0.658.

Regarding UAAUCCGUAAAUUCGAUAC against RNF139, the seed-corrected z-score was 0.709.

In turn, GAGCCGAACACCACUAUGG against SYNGR1 had a seed-corrected z-score of -0.617.

UCAUCAUCAAAGGCGAUGG against GDNF came in with a seed-corrected z-score of -2.86.

Sequence AAUCUGUCUGUAGGUAUCC against TBC1D22B came in with a seed-corrected z-score of -0.38.

The sequence AAAUCAUAAACCAUCUUUG against OR2L2 had a seed-corrected z-score of 1.05.

With UGUUUCGUAAACAUUCACC against FUT10, the seed-corrected z-score is -0.285.

AUUCUGAUCUAGGCGAUGG against C5orf15: the seed-corrected z-score is -2.22.

As for UCUGAGAUAACAGUUCCUG against LOC644681, the seed-corrected z-score turned out to be -0.647.

UUAUGGGCUCUGAUGACCG against DIP2C yielded a seed-corrected z-score of 0.0672.

The sequence UAACUAUAGUGGUUAGGUC against IL7R gave a seed-corrected z-score of -0.304.

Regarding AAACUUGGUUGAGUGAUCC against KRBA2, the seed-corrected z-score was 0.654.

For UGCACGAUCCGUUUGCUUC against RNASE11, the seed-corrected z-score was -0.108.

Consider UGUGGUUGAAGAGGCUUGU against TMEM39B, for which the seed-corrected z-score is -2.3.

Consider UCAAGUUCUAUGAGAUUGG against ARRB1, for which the seed-corrected z-score was 0.195.

In turn, AGUGUGACAAGAACGUGCC against MYL6P5 showed a seed-corrected z-score of -0.946.

Sequence UACGAGUCACGGGAAAUAC against TAF5 yielded a seed-corrected z-score of 0.238.

On to UCUGCUGUCCUGUAAGUCG against AMACR, for which the seed-corrected z-score is 0.214.

Sequence UCUCUUGAUGUGGACACUC against ITGAD came in with a seed-corrected z-score of -0.0619.

For the sequence UUCUUUCCGAUGAUACUGC against PCBP2, the seed-corrected z-score is -3.36.

In turn, UCUGGAAUAACGGUGCAGC against C15orf62 registered a seed-corrected z-score of -1.54.

In turn, AAAGUUGAACUCCUGAUGG against MYT1L-AS1 registered a seed-corrected z-score of 0.298.

Sequence UGAGUUUCCAUGCAUAGGA against GOLGA7 displayed a seed-corrected z-score of -3.67.

In turn, ACACUCAAAAUUACCAGCU against LEMD2 came in with a seed-corrected z-score of -1.09.

On to UUCCAUGUAACCGUCGUUC against SHE, for which the seed-corrected z-score is -0.285.

Turning to AAAACUUGCACCUUCGUGU against ARMC10, the seed-corrected z-score was found to be -0.114.

Take UCGUCUAUUGAUGAUGUCG against AQR: the seed-corrected z-score is -2.1.

In the case of UAGAGUUCCAGCUAGGGUG against CTRL, the seed-corrected z-score is -0.507.

As for UAUGUAACAGGAUCCUGCC against RFC1, the seed-corrected z-score is 0.0202.

UUUUAGAAAGUUCAUGUCC against CD69: the seed-corrected z-score was 0.737.

Turning to UUAUUUAUUGCCGCUCAGG against SFTA2, the seed-corrected z-score is -2.64.

In turn, AUAACUACAGCAUCAGAGG against WDR60 yielded a seed-corrected z-score of 0.989.

AGACAGAUGCGUUUGAUUC against PYDC2 displayed a seed-corrected z-score of 0.835.

Consider AUCGUAACAAGAAAGUUCC against RNF17, for which the seed-corrected z-score was 1.39.

UAUCUUCACUGGGUUCAUG against IRF6 returned a seed-corrected z-score of 2.07.

As to AUACAUGUCAGCUGAGUAG against POU2AF1, the seed-corrected z-score is -0.413.

Sequence UUAGUACAGAUGCAGUUCU against OR56A5 showed a seed-corrected z-score of -14.6.

Sequence UCUCAGGACUUAUAGCUGG against CEACAM3 had a seed-corrected z-score of 0.106.

The sequence AGGAAUACAAGUCAUAUGC against TFB2M had a seed-corrected z-score of 0.916.

Regarding UUUGAUAGAGGUGCGGACG against OR6F1, the seed-corrected z-score was -0.169.

Turning to UUCACUGUCAGUCCGAUGG against COPZ1, the seed-corrected z-score is -3.71.

UUUUGGACCGCUGCACCUG against CBY3: the seed-corrected z-score is 0.744.

Sequence UAUGUUCAGCUCGCAUUUC against CMAS yielded a seed-corrected z-score of 0.259.

Consider UUGCUCACAAUAAAAUAGC against GPR89A, for which the seed-corrected z-score is -0.56.

In the case of AUGUUUCCCAUAACAGUGG against OR4D2, the seed-corrected z-score is -3.19.

Sequence UACUGAAGUAGUUAGGAUC against INO80C returned a seed-corrected z-score of 1.43.

On to UAGGGAACUCGUAUCUAGC against RNF213, for which the seed-corrected z-score is 0.191.

UUGAGGUCAAUUUCGGCUG against H2AFY2 showed a seed-corrected z-score of -0.937.

Turning to UCUUUAAGAAUUGCACAUC against NAAA, the seed-corrected z-score was -0.571.

For UGACCGUUUCGGAUGAUGG against ATP2B4, the seed-corrected z-score stood at 0.168.

Regarding UAGAUCACCAAGCCCUUCC against EFNB1, the seed-corrected z-score was determined as -0.0268.

Regarding UGCUUUUGGAGUGCUAUGG against ANKLE1, the seed-corrected z-score was -2.74.

With UUUCUGCACAGGAAUAUCG against CD37, the seed-corrected z-score is -3.03.

UUGUAUUCCACAGAAGUAA against SLC25A41 returned a seed-corrected z-score of 0.115.

For the sequence UCUAGACCUAUGGACAGUC against WDFY2, the seed-corrected z-score is -0.0809.

In the case of UAUUUAUCUAGGCACUUCU against CENPT, the seed-corrected z-score was 0.523.

Turning to UGUCGUACCAGUCGGACCA against TAC1, the seed-corrected z-score is -2.02.

Sequence UAACCUCCAUCCGAGGUGG against INHA displayed a seed-corrected z-score of -0.1.

In turn, UGUUCUAUGAGGCAAGAUG against ZGRF1 displayed a seed-corrected z-score of 0.286.

Take UAAGUUUAUAGUUGGGAAC against RPS25P6: the seed-corrected z-score is -0.0501.

Take UGAUGAGCGAGAAGGUACC against DLL4: the seed-corrected z-score turned out to be 1.41.

For the sequence UAUGGUGUUGAGCUCAGCG against SLC12A3, the seed-corrected z-score came out at 0.228.

For the sequence UUCUGAUCAAGGCUAGACC against SHROOM3, the seed-corrected z-score came out at -0.584.

The sequence UGAUGGUCAACUUGAUGCC against LCK had a seed-corrected z-score of -4.01.

With UUCCUUAGCACCAUUGAUG against MMADHC, the seed-corrected z-score was 1.09.

The sequence AAUGGUAUCAUUCACCUUG against RPS4X gave a seed-corrected z-score of 1.54.

Sequence AAAGCGACACUUAUCACCC against WRB had a seed-corrected z-score of 0.538.

In turn, UCACGGUCAUCAUCUAGGG against FOPNL yielded a seed-corrected z-score of -2.56.

For UGAACUCCUUCAAUCCUGC against AHSP, the seed-corrected z-score was 0.888.

UGAAUAAUACCUAUAAUCC against OR4F6 displayed a seed-corrected z-score of -0.573.

In the case of UGACCAUCCAGAAGUAGUU against SPHK1, the seed-corrected z-score is -0.911.

With UAUCUAAAGAGACCCUGUC against YPEL1, the seed-corrected z-score was 1.06.

In the case of UAGCGAAUCUGUAAGCUGC against MLLT10, the seed-corrected z-score was -0.471.

Take UGACUAUGAUGUUGAAUCC against OR8A1: the seed-corrected z-score is -1.35.

UUUCAAUCCUUCCUCCUUA against IFNA7 returned a seed-corrected z-score of -0.487.

On to AUUAACAUAAUCUUGAUCC against CCNL2, for which the seed-corrected z-score is -4.87.

UAUGUACUUCUGACAAGUC against RNF125 gave a seed-corrected z-score of 0.00921.

For the sequence AACUGUUCCAUCGACUUGG against RASAL1, the seed-corrected z-score was -0.492.

UUCAUAACGAGUUGGAGCC against RPL30 displayed a seed-corrected z-score of -2.42.

For UCAAGUGUAUCAGUUUUCG against KSR2, the seed-corrected z-score is 0.704.

In turn, UAUUGUUAAGGACUUUAAC against DNAJB6 yielded a seed-corrected z-score of 0.648.

UAGACGUGCACGAACACGC against MOB3A had a seed-corrected z-score of -0.135.

As for UUGGAUUGGCGCUAUGUUC against ANKRD20A18P, the seed-corrected z-score was -0.888.

UUCAUCAAAUUGGACAUCU against ATP6V1E1 came in with a seed-corrected z-score of -0.95.

Consider UCAGCAUCUUCCAUGAUAG against B3GNT4, for which the seed-corrected z-score stood at -0.437.

The values above are taken from PubChem BioAssay AID1159506 (National Center for Advancing Translational Sciences (NCATS), 2015).
